Compound activity deposited in PubChem BioAssay by Broad Institute.
This is a sample that favours compounds with a hit; in the whole collection about 6.8% have one here.
Pf Dd2 growth – blocks growth of Plasmodium falciparum Dd2 parasites. P. falciparum Dd2 growth, SYBR Green, 72 h; active compounds read low. 94,000 tested, 2.3% active. activity change, % at 10 µM; in the data active = activity change below about -80%; inconclusive = no clear call, values can overlap the other calls
T cruzi growth-1 – blocks T. cruzi growth in NIH3T3 culture; inhibition, % at 8.34 µM; 77,000 tested, 5.9% active; T. cruzi beta-gal in NIH3T3, GalScreen luminescence, 90 h;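 active = mean inhibition above about 93%, with at least 55% of replicates each passing it, limit read from the data, passing the limit was not always enough; inconclusive = only one of those two conditions holds; inactive = neither condition holds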
C diff growth – blocks growth of Clostridium difficile; AID 1259249; 86,000 tested, 0.25% active; growth activity, negative = inhibition, % at 16 µg/mL (by protocol); Clostridium difficile clinical isolate growth, OD600, 24 h; active compounds read low;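 active = mean growth activity at or below -80% and every replicate also at or below -80%; inconclusive = mean at or below -80% but some replicate above -80%; inactive = mean growth activity above -80%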;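 note: 0% = DMSO wells and -100% = levofloxacin 16 µg/mL wells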
T cruzi growth-2 – Trypanosoma cruzi proliferation inhibition; shares compounds with T cruzi growth-1; T. cruzi beta-gal in NIH3T3, GalScreen luminescence, 90 h; inhibition, % at 8.35 µM; 5,600 tested, 72% active; AID 651739;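 active = mean replicate inhibition above about 95% and at least 55% of replicates individually reaching it, limit read from the data; inconclusive = only one of the two criteria is met; inactive = neither criterion is met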
T cruzi growth-3 – Trypanosoma cruzi proliferation inhibition. inhibition, % at 2.09 µM. 5,600 tested, 21% active. T. cruzi beta-gal in NIH3T3, GalScreen luminescence, 90 h. shares compounds with T cruzi growth-1;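 active = mean inhibition above about 95%, with at least 55% of replicates also reaching it, limit read from the data; inconclusive = meets just one of the two conditions; inactive = meets neither condition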;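 note: plate controls were neutral control median for no effect and positive control median for full effect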
NIH3T3 tox – cytotoxicity in mouse NIH/3T3 fibroblasts; cytotoxicity (signal decrease), % at 8.35 µM; AID 651742; shares compounds with T cruzi growth-1; 5,600 tested, 14% active; NIH/3T3 viability, CellTiter-Glo ATP luminescence, 90 h;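 active = mean signal decrease across replicates above about 35% based on untreated-well scatter, with enough replicates individually passing, limit read from the data; inconclusive = no rule stated though some were filed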;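 note: 0% = median of neutral control wells and 100% = median of positive control wells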
NIH3T3 tox 2 – kills mouse NIH/3T3 fibroblasts | shares compounds with T cruzi growth-1 | NIH/3T3 viability, CellTiter-Glo ATP luminescence, 90 h | inhibition, % at 24.9 µM | 5,600 tested, 56% active | AID 651744;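 active = mean loss of cell viability signal at or above a set limit, and enough replicates individually reaching it; inconclusive = meets only the mean limit or only the replicate share; inactive = meets neither condition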;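 note: 0% = median of neutral control wells and 100% = median of positive control wells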
* = called active by the depositor; ? = inconclusive; / = no result shown; ! = not active in a repeat.

SMILES	Pf Dd2 growth	T cruzi growth-1	C diff growth	T cruzi growth-2	T cruzi growth-3	NIH3T3 tox	NIH3T3 tox 2
C[C@@H]1CN([C@H](C)CO)C(=O)c2cc(C#Cc3ccccc3F)cnc2O[C@@H]1CN(C)S(=O)(=O)c1ccccc1	-36.3	115.6*	-11.3	98.5*	64.1	22.0	68.4*
Cc1ccc(S(=O)(=O)N(C)C[C@H]2OCCCC[C@@H](C)Oc3ccc(NS(=O)(=O)c4ccc(Cl)cc4)cc3C(=O)N([C@H](C)CO)C[C@H]2C)cc1	-80.3*	108.3*	5.4	98.3*	109.2*	-20.2	-8.8
CC(C)CC#Cc1ccc2c(c1)O[C@@H](CN(C)Cc1ccccc1F)[C@H](C)CN([C@@H](C)CO)S2(=O)=O	-67.7	55.7	/	/	/	/	/
COCC#Cc1cnc2c(c1)C(=O)N([C@H](C)CO)C[C@H](C)[C@@H](CN(C)Cc1ccc(-c3ccccc3)cc1)O2	-68.2	79.8	6.3	/	/	/	/
COc1ccc(NC(=O)N(C)C[C@@H]2OCCCC[C@H](C)Oc3ccc(NC(=O)NC4CCCCC4)cc3C(=O)N([C@H](C)CO)C[C@@H]2C)cc1	50.3	38.2	-7.9	/	/	/	/
Cc1cccc(-c2ccc([C@@H]3[C@H]4CN(Cc5cncnc5)CCCCN4[C@H]3CO)cc2)c1	15.9	102.9*	-5.7	78.3	-13.8	12.1	102.4*
Cc1ccc(-c2cnc3c(c2)C(=O)N([C@@H](C)CO)C[C@@H](C)[C@@H](CN(C)C(=O)c2cccc(F)c2)O3)cc1	-59.3	/	-0.2	/	/	/	/
CCCC(=O)Nc1ccc2c(c1)OC[C@@H](C)N(C)C[C@@H](C)[C@@H](OC)CN(C)C2=O	/	42.1	-3.6	/	/	/	/
COCC(=O)N1C[C@@H](C)[C@@H](OC)CN(C)C(=O)c2cc(NC(=O)c3cc(C)on3)ccc2OC[C@H]1C	0.8	71.3	/	/	/	/	/
COc1cccc(-c2ccc3n(c2=O)C[C@@H]2[C@@H](CO)[C@H](C(=O)N(C)C)N(CC4CC4)[C@H]32)c1	-1.6	103.9*	5.3	107.4*	18.2	11.9	?
O=C(C[C@H]1C=C[C@H](NC(=O)CN2CCOCC2)[C@H](CO)O1)NC1CCC1	6.4	/	0.9	/	/	/	/
Cc1noc(C)c1S(=O)(=O)Nc1ccc2c(c1)C(=O)N([C@H](C)CO)C[C@H](C)[C@H](CN(C)C(=O)Nc1ccccc1)OCCCC[C@H](C)O2	-35.3	37.2	-4.5	/	/	/	/
CCS(=O)(=O)NCC[C@H]1CC[C@H](NC(=O)Nc2ccccc2)[C@@H](CO)O1	-0.8	2.0	-2.0	/	/	/	/
COc1cccc(S(=O)(=O)N[C@H]2C=C[C@H](CC(=O)NC3CCC3)O[C@@H]2CO)c1	-17.9	18.7	-7.1	/	/	/	/
O=S(=O)(c1ccccc1)N1CCCCN2[C@H](CO)[C@H](c3ccc(-c4ccccc4F)cc3)[C@H]2C1	-27.6	82.6	65.6	/	/	/	/
CCNC(=O)[C@@H]1[C@@H](CO)[C@@H]2Cn3c(ccc(-c4ccccc4OC)c3=O)[C@@H]2N1S(C)(=O)=O	1.3	111.3*	-1.0	-99.4	7.5	-26.0	-51.6
C[C@@H]1CN([C@@H](C)CO)C(=O)c2cc(NC(=O)Nc3ccc(F)cc3)ccc2O[C@H]1CN(C)S(C)(=O)=O	-10.6	66.0	-2.3	/	/	/	/
CC(C)C#Cc1ccc([C@H]2[C@@H](C#N)N(C(=O)C3CCC3)[C@@H]2CO)cc1	-10.5	90.4	-4.3	/	/	/	/
CN1c2ccc(-c3ccc(F)cc3)cc2[C@H]2[C@H](CCN2C(=O)Cc2cccnc2)[C@@H]1CO	-12.9	106.9*	-3.3	109.5*	104.0*	-26.3	4.9
C[C@@H]1CN([C@H](C)CO)C(=O)c2cc(NS(=O)(=O)c3cccs3)ccc2O[C@H]1CN(C)Cc1ccc(-c2ccccc2)cc1	0.8	19.1	-7.0	/	/	/	/
COc1ccc(-c2ccc([C@H]3[C@@H](CO)N(C(=O)C4CCOCC4)[C@H]3C#N)cc2)cc1	35.1	38.4	2.4	/	/	/	/
CC=Cc1ccc2n(c1=O)C[C@H]1[C@H](CO)[C@@H](C(=O)Nc3ccc(-c4ccccc4)cc3)N(CCC)[C@@H]21 (mixture of isomers)	-29.4	112.4*	7.8	91.8	85.4	24.1	103.8*
Cc1ccccc1-c1ccc([C@H]2[C@H](CO)N3CCCCN(S(C)(=O)=O)C[C@@H]23)cc1	16.7	108.9*	-2.9	95.8*	65.5	29.2	35.5*
Cc1ccccc1-c1ccc2c(c1)O[C@@H](CN(C)Cc1ccncc1)[C@H](C)CN([C@@H](C)CO)S2(=O)=O	-75.3	92.8	3.5	/	/	/	/
COc1cccc(CNC(=O)[C@@H]2[C@@H](CO)[C@@H]3Cn4c(ccc(C5=CCCC5)c4=O)[C@@H]3N2CC2CC2)c1	-9.0	37.4	2.2	/	/	/	/
SMILES	Pf Dd2 growth	T cruzi growth-1	C diff growth	T cruzi growth-2	T cruzi growth-3	NIH3T3 tox	NIH3T3 tox 2
C[C@H](CO)N1C[C@H](C)[C@H](CN(C)Cc2cncnc2)Oc2cc(C3=CCCCC3)ccc2S1(=O)=O	-3.3	50.3	5.1	/	/	/	/
C/C=C/c1ccc2c(c1)O[C@H](CN(C)C(=O)Nc1cccc(F)c1)[C@H](C)CN([C@@H](C)CO)S2(=O)=O	31.0	93.4	2.4	/	/	/	/
Cc1ccccc1S(=O)(=O)N1CC[C@H]2[C@H](CO)Nc3ccc(-c4ccc(C#N)cc4)cc3[C@H]21	6.8	115.4*	4.3	107.5*	76.9	51.9*	69.5*
Cn1cnc(CCNC(=O)C[C@@H]2CC[C@H]3[C@@H](COC[C@H](O)CN3C(=O)Nc3ccc(C(F)(F)F)cc3)O2)c1	-17.9	52.2	7.9	/	/	/	/
CCCNC(=O)[C@@H]1[C@@H](CO)[C@@H]2Cn3c(ccc(-c4cccc(OC)c4)c3=O)[C@@H]2N1C	-14.6	/	2.9	/	/	/	/
O=C(Nc1ccc(F)cc1)N1CCCCN2[C@H](CO)[C@H](c3ccc(C#CC4CC4)cc3)[C@H]2C1	-40.2	69.7	54.0	/	/	/	/
C[C@@H]1CCCCO[C@@H](CN(C)Cc2ccc(C(F)(F)F)cc2)[C@H](C)CN([C@@H](C)CO)C(=O)c2cc(NC(=O)Nc3ccc(C(F)(F)F)cc3)ccc2O1	-64.8	?	19.3	101.8*	116.6*	25.4	-1.5
C[C@H]1CN([C@@H](C)CO)C(=O)c2cc(C#Cc3ccccn3)cnc2O[C@@H]1CN(C)Cc1ccccc1	-42.5	121.1*!	1.5	106.9*	24.6	-3.7	-6.3
